Measured values: PubChem BioAssay (NCATS)
Results filed as inconclusive are left out. The source made the active and inactive calls. The call rests on the fitted dose curve; in most records, active means well fitted curve in the direction sought with a large enough effect; inconclusive means small, poorly fitted or top-dose-only effect, or another doubt; inactive means no such curve, though single readings can be large; an effect the other way counts as inactive or inconclusive. Where a SMILES comes first, the peptide text is derived from it. Bridges are numbered along the chain shown (N, C = ends). [ ]: non-standard residue; d: D form. hArg = N=C(N)NCCCC[C@H](N)C(=O)O; Mpa = O=C(O)CCS

How the values were obtained:
[1] = qHTS to identify inhibitors of the type 1 interferon - major histocompatibility complex class I in skeletal muscle: primary screen against the NCATS Pharmaceutical Collection (AID 1347407);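 further: luminescence of HiBiT knocked into endogenous HLA-B as interferon-induced MHC class I level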
Outline: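 Compounds […] were added to CRISPR-engineered HLA-B-HiBiT C25cl48 human myoblasts with 4.0 ng/ml IFN-beta. After 24 hrs at 37 C, cells were lysed and HiBiT luminescence measured.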

[2] = biological target: Protein phosphatase 1D (Homo sapiens) (UniProt O15297); experiment: RapidFire Mass Spectrometry qHTS Assay for Modulators of WT P53-Induced Phosphatase 1 (WIP1) (AID 1347424);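 further: amount of dephosphorylated VEPPL-S-QETFS peptide product formed by WIP1; series mostly up to about 63 µM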
Outline: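 Mass-spectrometric measurement of dephosphorylated peptide after a 5 min room-temperature reaction of 10 nM WIP1 with 2 uM phosphopeptide, following 1 h compound preincubation in 30 mM MgCl2 buffer.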

[3] = biological target: Protein phosphatase 1D (Homo sapiens) (UniProt O15297); experiment: Rhodamine-PBP qHTS Assay for Modulators of WT P53-Induced Phosphatase 1 (WIP1) (AID 1347425)
Outline: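 5 nM WIP1 + 10 uM Rh-PBP, 50 mM Tris pH 7.5, 30 mM MgCl2, 1 mM TCEP, 0.1 mM EGTA, BSA; cpds pinned, 1 hr RT; + 10 uM phosphopeptide; fluorescence 1-min reads x 11 min; delta = f1 - f0.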

[4] = Primary qHTS for inhibitors of La Crosse Virus (LACV) - induced cell death in SH-SY5Y cells (AID 1508616);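 further: top concentration of the series differs between compounds; higher means more rescue of cells from virus-induced death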
Outline: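 Cytopathicity rescue screen: compounds pinned onto SH-SY5Y cells, which are then infected with LACV (MOI 0.01) and held 6 days at 37C. Percent activity is scaled between infected DMSO control and uninfected DMSO control.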

[5] = biological target: Calcium and integrin-binding protein 1 (Homo sapiens) (UniProt Q99828); experiment: Primary qHTS for Identification of Calcium Integrin Binding Protein 1 (CIB1) Competitor (AID 1508620);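 further: GST tagged CIB1 binding a fluorescein labelled alphaIIb integrin peptide tracer; top concentration of the series differs between compounds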
Outline: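 Fluorescence polarization competition: CIB1-GST (1 uM final) preincubated with compound 15 min at room temperature, then FITC-labeled alphaIIb peptide (100 nM final) added for another 15 min. Polarization read at Ex 480/Em 540.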

[6] = qHTS to identify inhibitors of the type 1 interferon - major histocompatibility complex class I in skeletal muscle: primary screen against the NCATS Mechanism Interrogation Plate v5.0 (MIPE) Libary (AID 1347411); further: nearly all actives have a fitted effect of over 65% in size
Outline: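 HLA-B HiBit myoblasts, dexamethasone-free medium + 4 ng/ml IFN-b, 24 h compound, 11-pt 1:3 from 46 uM final. Readout: Nano-Glo HiBiT lytic luminescence after 10 min lysis, RT.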

Measured: outcome

Sequence of Protein phosphatase 1D (Homo sapiens) (O15297 whole entry, looked up): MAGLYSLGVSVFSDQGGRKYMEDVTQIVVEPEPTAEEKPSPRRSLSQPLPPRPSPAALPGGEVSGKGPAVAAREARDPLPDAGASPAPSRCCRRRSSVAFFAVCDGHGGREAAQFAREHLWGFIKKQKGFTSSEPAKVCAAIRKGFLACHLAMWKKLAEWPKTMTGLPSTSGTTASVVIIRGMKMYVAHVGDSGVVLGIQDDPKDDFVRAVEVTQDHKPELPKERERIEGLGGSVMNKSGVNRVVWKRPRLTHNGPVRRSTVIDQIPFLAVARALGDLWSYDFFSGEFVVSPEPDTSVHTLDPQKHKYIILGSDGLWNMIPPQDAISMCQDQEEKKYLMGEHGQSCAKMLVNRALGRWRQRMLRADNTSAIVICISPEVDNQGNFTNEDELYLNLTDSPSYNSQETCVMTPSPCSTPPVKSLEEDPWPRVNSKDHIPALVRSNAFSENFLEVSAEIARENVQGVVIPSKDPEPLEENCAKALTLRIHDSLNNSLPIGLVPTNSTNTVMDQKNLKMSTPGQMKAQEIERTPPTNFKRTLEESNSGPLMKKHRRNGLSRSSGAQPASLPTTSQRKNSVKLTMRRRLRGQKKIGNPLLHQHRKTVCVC
Sequence of Calcium and integrin-binding protein 1 (Homo sapiens) (Q99828 whole entry, looked up): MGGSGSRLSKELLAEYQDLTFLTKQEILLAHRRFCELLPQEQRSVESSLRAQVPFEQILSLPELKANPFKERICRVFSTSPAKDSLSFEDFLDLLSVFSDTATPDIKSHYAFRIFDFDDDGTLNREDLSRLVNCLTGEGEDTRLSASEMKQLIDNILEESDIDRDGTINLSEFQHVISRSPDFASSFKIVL

NCC1CCC(C(=O)Oc2ccc(CCC(=O)O)cc2)CC1 (stereo not given)
inactive: [1] | [2] | [3] | [4] | [5]

CC(C)(C)NCC(O)COc1cccc2c1CCC(=O)N2 (stereo not given)
inactive: [1] | [2] | [3] | [4] | [5]

O=C1c2ccccc2S(=O)(=O)N1CCCCN1CCN(c2ncccn2)CC1
inactive: [1] | [2] | [3] | [5]

NC(=O)[C@@H]1CSSCCC(=O)N[C@@H](CCCCN=C(N)N)C(=O)NCC(=O)N[C@@H](CC(=O)O)C(=O)N[C@@H](Cc2c[nH]c3ccccc23)C(=O)N2CCC[C@H]2C(=O)N1 ([Mpa][hArg]GDWPC-NH2; disulfide 1-7)
inactive: [1] | [2] | [3] | [5]

Cc1ccccc1N=Nc1ccc(N=Nc2c(O)ccc3ccccc23)c(C)c1
inactive: [1] | [2] | [3] | [5]

C=CCSCC1Nc2cc(Cl)c(S(N)(=O)=O)cc2S(=O)(=O)N1 (stereo not given)
inactive: [1] | [2] | [3] | [5]

CC(=O)NCc1c(I)c(NC(C)=O)c(I)c(C(=O)O)c1I
inactive: [1] | [2] | [3] | [5]

C[N+](C)(C)CC(O)CC(=O)[O-] (stereo not given)
inactive: [1] | [2] | [3] | [5]

CCCCCC(C)N (stereo not given)
inactive: [1] | [2] | [3] | [5]

CC(=O)N(CC(O)CO)c1c(I)c(C(=O)NCC(O)CO)c(I)c(C(=O)NCC(O)CO)c1I (stereo not given)
inactive: [1] | [2] | [3] | [5]

CC(=O)N[C@@H](CC(C)C)C(=O)O
inactive: [1] | [2] | [3] | [5]

COc1ccc(C(=O)NCc2ccc(OCCN(C)C)cc2)cc1OC
inactive: [1] | [2] | [3] | [5]

CCCNC(C)C(=O)Nc1c(C)csc1C(=O)OC (stereo not given)
inactive: [1] | [2] | [3] | [5]

COc1cc(O)cc(O)c1
inactive: [1] | [2] | [3] | [5]

CC(C)(C)C(=O)OCOC(=O)[C@@H]1N2C(=O)[C@@H](NC(=O)[C@H](N)c3ccccc3)[C@H]2SC1(C)C
inactive: [1] | [2] | [3] | [5]

CC1(C)[C@@H](OC(=O)CCC(=O)O)CC[C@]2(C)[C@H]3C(=O)C=C4[C@@H]5C[C@@](C)(C(=O)O)CC[C@]5(C)CC[C@@]4(C)[C@]3(C)CC[C@@H]12
inactive: [1] | [4]

CC(C)=CCC[C@@](C)(O)[C@H]1CC=C(C)CC1
inactive: [1] | [2] | [3] | [4] | [5]

CCCCCCCCCCC(CO)CCCCCCCC (stereo not given)
inactive: [1] | [2] | [3] | [5]

CN1CCCN=C1COC(=O)C(O)(c1ccccc1)C1CCCCC1 (stereo not given)
inactive: [1] | [2] | [3] | [5]

O=C(O)[C@@H]1[C@H]2C[C@H]3c4[nH]c5ccccc5c4CCN3C[C@@H]2CC[C@@H]1O
inactive: [1] | [3] | [4]

O=C(O)C(S)C(S)C(=O)O (stereo not given)
inactive: [1] | [2] | [3] | [5]

Cc1c(I)c(=O)n(-c2ccccc2)n1C
inactive: [1] | [2] | [3] | [4] | [5]

O=C(O)Cn1c(C(=O)Nc2nc(-c3ccccc3Cl)cs2)cc2ccccc21
inactive: [1] | [4] | [5]

Cc1ccsc1C(=CCCN1CCC[C@@H](C(=O)O)C1)c1sccc1C
inactive: [6] | [3] | [4] | [5]

Cc1cc(OI)c(C(C)C)cc1-c1cc(C(C)C)c(OI)cc1C
inactive: [1] | [2] | [3] | [5]

O=C1c2ccccc2C(=O)C1c1ccc(Br)cc1
inactive: [1] | [4] | [5]

CC1(c2ccccc2)OC(C(=O)O)=CC1=O (stereo not given)
inactive: [1] | [2] | [3] | [5]

CCOC(=O)[C@H](CCc1ccccc1)N[C@@H](C)C(=O)N1CCC[C@H]1C(=O)O
inactive: [6] | [2] | [3] | [4] | [5]

COc1ccc(Cc2cnc(N)nc2N)cc1OC
inactive: [1] | [2] | [3] | [5]

CN1C(C)(C)CCCC1(C)C
inactive: [1] | [2] | [3] | [4] | [5]

OC(CCN1CCCC1)(c1ccccc1)C1CCCCC1 (stereo not given)
inactive: [1] | [3] | [4]

CC(=O)N[C@@H](Cc1ccc(O)cc1)C(=O)O
inactive: [1] | [3] | [4]

O=C(Cn1ccnc1[N+](=O)[O-])NCCO
inactive: [1] | [2] | [3] | [5]

Nc1ccncc1N
inactive: [2] | [3]

CCc1cccc(CC)c1NC(=O)CN(CC(=O)O)CC(=O)O
inactive: [1] | [2] | [3] | [5]

O=C(O)c1ccc(OCCCOc2ccc(C(=O)O)cc2)cc1
inactive: [2] | [3]

CO[C@@]1(NC(=O)C(C(=O)O)c2ccc(O)cc2)C(=O)N2C(C(=O)O)=C(CSc3nnnn3C)CO[C@@H]21 (stereo not given in full)
inactive: [1] | [2] | [3] | [5]

O=C(O)c1ccccc1OP(=O)(O)O
inactive: [1] | [2] | [4] | [5]

O=C1c2cccc(O)c2C(=O)c2c(O)cccc21
inactive: [2] | [3]

Nc1ccc(S(=O)(=O)c2ccc(N)cc2)cc1
inactive: [2] | [3]

C/C(=C(\CCO)SS/C(CCO)=C(\C)N(C=O)Cc1cnc(C)nc1N)N(C=O)Cc1cnc(C)nc1N
inactive: [2] | [3] | [4] | [5]
